Data as given in PubChem BioAssay.
Some of the results follow. Calls of active or inactive are those of the source.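 How the source made its calls, unless noted: active means mean inhibition of the reporter signal across four replicates at the single tested dose of 50% or more; inactive means the rest.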

experiment: HIF-2a driven luciferase blockers, single dose – luminescence, 786-0 RCC cells, confirmation (AID 651580;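 active means mean inhibition across four replicates of at least 40 percent at the single tested concentration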); settings: HIF-2a luciferase reporter luminescence, overnight, at 18.8 µM, hits give high values

| SMILES | inhibition |
| --- | --- |
| COc1ccc(Nc2ncnc3ccc(Br)cc23)c(OC)c1 | 91.3% (active) |
| COc1ccccc1-n1nnnc1S(=O)(=O)Cc1ccc(Cl)cc1 | 70.5% (active) |
| COC(=O)Cc1[nH]n(-c2nc3ccccc3s2)c(=O)c1C(C)=Nc1ccc(OC)cc1 | 82.3% (active) |
| C=C(C)C(=O)O[C@H]1C/C(C)=C\C(=O)/C=C(\C)[C@H](O)[C@@H]2OC(=O)C(=C)[C@@H]21 | 61.8% (active) |

experiment: HIF-1a luciferase reporter signal reduction – MiaPaCa-2 cells, single concentration, counter-screen for HIF-2a inhibitor project, confirmation (AID 651589); settings: MiaPaCa-2 HIF-1a luciferase reporter, desferoxamine, overnight; at 18.8 µM; hits give high values

| SMILES | inhibition |
| --- | --- |
| COc1ccc(Nc2ncnc3ccc(Br)cc23)c(OC)c1 | 102% (active) |
| COc1ccccc1-n1nnnc1S(=O)(=O)Cc1ccc(Cl)cc1 | 102% (active) |
| COC(=O)Cc1[nH]n(-c2nc3ccccc3s2)c(=O)c1C(C)=Nc1ccc(OC)cc1 | 92.7% (active) |
| C=C(C)C(=O)O[C@H]1C/C(C)=C\C(=O)/C=C(\C)[C@H](O)[C@@H]2OC(=O)C(=C)[C@@H]21 | 108% (active) |
